# Many of the other results were omitted from the sample, so hits are more common in it than they were.
# GIRK2 act – GIRK2 channel activators by thallium flux; activation (% efficacy), % for hits at 37.5 µM; 34,000 tested, under 10 active; AID 1259324; HEK293 GIRK2/NPY4 cells, thallium flux fluorescence; P48051;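 active = primary screen hit, no activity in plain HEK293 cells, and in GIRK2-only cells above 5% efficacy rising with concentration; inactive = the rest, including fluorescent compounds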;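 also: efficacy is normalized control-subtracted fluorescence 15 s after thallium addition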
# GluA2 TARP mod – modulators of AMPA receptor GluA2-stargazin complexes | O88602+P19491 | HEK293 GluA2+stargazin, membrane potential dye (FDSS), glutamate EC50; hits were called plate by plate, in both directions | calls only at 30 µM | 40,000 tested, 3.5% active | AID 1259245;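 active = any of four per-well response measures lying three or more SD from its plate-wide compound average, in either direction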
# * hit, by the source's call; i = inactive; / = not tested or not shown; + = active, no number.
SMILES,GIRK2 act,GluA2 TARP mod
CCOCCn1c(=O)c2c(nc3n2CC(C)CN3c2ccc(Br)cc2)n(C)c1=O (stereo not given),/,i
CN(C(=O)Cn1c(-c2ccc(F)cc2)ncc(C#N)c1=O)c1ccccc1,i,i
Cc1nccn1CC1CCN(S(=O)(=O)c2cccs2)CC1,i,i
CCOCC(=O)NCC1CCN(C(=O)Nc2ccccc2OC)CC1,i,i
COc1ccc(CCn2c(C)nc3c(c(=O)c4ccccc4n3C)c2=O)cc1OC,/,i
O=C(CCc1csc(NS(=O)(=O)c2ccc(F)cc2)n1)Nc1ccc(Cl)cc1,i,+
CCc1nnc(NS(=O)(=O)c2ccc(NC(=O)c3ccc([N+](=O)[O-])o3)cc2)s1,/,i
Cc1nc2nc(-c3ccc(Cl)c(Cl)c3)cc(C(=O)O)c2[nH]1,i,/
Cc1ccc(CNC(=O)C(=O)NCC(C)(O)C2CC2)cc1 (stereo not given),i,i
O=C(NCC1CCN(c2ncccn2)CC1)Nc1cccc(C(F)(F)F)c1,i,+
CCOC(=O)c1ccc(NC(=O)Cn2c3ccccc3c3ncn(Cc4ccccc4)c(=O)c32)cc1,i,/
CN(C)CCN(C(=O)CCCS(=O)(=O)c1ccc(F)cc1)c1nc2ccc([N+](=O)[O-])cc2s1,/,+
COc1ccc(NC(=O)C(=O)NCCN2CCOC(c3ccccc3)C2)cc1OC (stereo not given),i,/
CCOC(=O)c1ccc(S(=O)(=O)N2CCN(c3ccc4nnc(CC)n4n3)CC2)cc1,i,i
O=C(Cc1ccc(F)cc1)Nc1cc(-c2cccs2)nn1CCO,i,i
COc1ccc(NS(=O)(=O)c2c(C)cc(C)c(N(C)S(C)(=O)=O)c2C)cc1,i,+
O=C(Nc1cc2c3c(c1)CC(=O)N3CCC2)c1cnccn1,i,+
COCC(=O)Nc1ccc2c(c1)N(C(=O)c1cccs1)CC2,i,/
COc1ccc(-c2ccc(=O)n(CCNS(=O)(=O)c3ccc4c(c3)CCCC4)n2)cc1,/,i
CCCOc1cn(-c2ccc(F)cc2)nc1C(=O)NCCc1ccccc1,i,i
Cc1noc(C)c1S(=O)(=O)NC1(c2nc(-c3cnccn3)no2)CCCCC1,i,i
Fc1ccccc1Nc1nc(N2CCOCC2)c2ccccc2n1,/,+
CSc1cccc(NC(=O)c2n[nH]c3ccccc23)c1,i,i
COc1ccc(OC)c2sc(NC(=O)CS(=O)(=O)Cc3ccccc3)nc12,i,i
O=C(COc1cccc2c1CCN(Cc1ccccc1)C2=O)NC1CCCCC1,/,i
SMILES,GIRK2 act,GluA2 TARP mod
COc1coc(C(=O)Nc2ccc(F)c(F)c2)cc1=O,i,+
CC(=O)Nc1ccc(NC(=O)c2n[nH]c3ccccc23)cc1,i,i
Cn1nnnc1SCC(=O)NCCCC(=O)Nc1cccc2cccnc12,i,i
COc1ccc(CC(=O)Nc2ccc(CC(=O)NCc3cccs3)cc2)cc1,i,i
CCn1c(-n2nc(C)cc2C)nc2c1c(=O)n(CCOC)c(=O)n2C,/,i
C=C(C)CN1CCN(c2cc(C)nc3c4c(C)cc(C)nc4nn23)CC1,i,+
COc1nn(C)cc1C(=O)NCC(=O)NCC(F)(F)F,i,i
O=C(Cn1cnc(-c2cccs2)cc1=O)NCc1ccccc1OC(F)(F)F,i,i
CN1C(=O)CCc2cc(NC(=O)c3ccc4c(c3)OCO4)ccc21,/,+
O=C(CCCS(=O)(=O)c1ccccc1)Nc1nc(-c2ccc(Cl)s2)cs1,i,i
O=S(=O)(c1cccs1)N1CCN(c2ccc(-c3ccccc3)nn2)CC1,i,i
COC(=O)/C=C1\S/C(=N\Nc2nc(C)cc(C)n2)N(c2ccccc2)C1=O,/,+
CCOc1ccccc1C(=O)NC1CC(=O)N(c2ccc(C)c(C)c2)C1 (stereo not given),/,+
Cc1cc(C)c(S(=O)(=O)N(C)c2ccc(Cl)cc2)cc1N(C)S(=O)(=O)c1ccccc1,/,+
CC1=C(C(=O)Nc2cc(C(F)(F)F)ccc2Cl)C(c2ccc(C)cc2)C2=C(CCCC2=O)N1 (stereo not given),/,+
O=C(NCCc1ccccc1)C(=O)c1cn(CC(=O)N2CCOCC2)c2ccccc12,/,+
CC(C)Sc1cccc(C(=O)Nc2nnc(-c3cccs3)o2)c1,/,i
Cc1cccc(-n2nc3c(c2-n2cccc2)CN(C(=O)c2cc(C)oc2C)C3)c1,i,+
COc1ccc2nc(N(CCN3CCOCC3)C(=O)c3nc4ccccc4s3)sc2c1,i,i
Cc1ccc(Nc2cc(N3CCN(C(=O)c4ncccn4)CC3)nc(C)n2)cc1,i,+
NS(=O)(=O)c1ccc(NS(=O)(=O)c2ccc(NC(=O)C3CCCCC3)cc2)cc1,i,i

# Source: PubChem
